# Measured values: the supplement of paper PMC10849652
# About 7,900 targets were measured; listed, in parts, are those with a hit and a random draw of the rest. About 0.6% of all pairs of compound and target were hits. Unmarked numbers belong to inactive results.
# Experiments:
# Assay in all cases: log2 fold change, soluble protein after heating vs DMSO (PISA); higher = thermal stabilisation; K562 cells, 10 uM, 30 min; active = over 0.2 and 3.5 SD of the protein, either way, in both replicates (recomputed)
# ZEB2 = ZEB2 (UniProt O60315)
# Procedure, shortened: (§1)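 K562 cells at 2×10^6 cells/mL were given 10 μM compound for 30 min. Aliquots then went through 3 min of heating across 48°C-58°C, were pooled, and were extracted in PBS with 0.5% NP-40 at 4°C, and the supernatant after 21,000xg for 90 min was quantified by TMTpro 16plex LC-MS/MS with channel sums equalised. Thermal stability relative to control samples, from duplicates, is given as log2 fold change.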
# ZER1 = ZER1 (UniProt Q7Z7L7)
# Procedure, shortened: as §1
# ZFAND5 = ZFAND5 (UniProt O76080)
# Procedure, shortened: as §1
# ZFAND6 = ZFAND6 (UniProt Q6FIF0)
# Procedure, shortened: as §1
# ZFP91 = ZFP91 (UniProt Q96JP5)
# Procedure, shortened: as §1
# ZFPL1 = ZFPL1 (UniProt O95159)
# Procedure, shortened: as §1
# ZMAT2 = ZMAT2 (UniProt Q96NC0)
# Procedure, shortened: as §1
# ZMYM1 = ZMYM1 (UniProt Q5SVZ6)
# Procedure, shortened: as §1
# ZMYM3 = ZMYM3 (UniProt Q14202)
# Procedure, shortened: as §1
# ZNF143 = ZNF143 (UniProt P52747)
# Procedure, shortened: as §1
# ZNF217 = ZNF217 (UniProt O75362)
# Procedure, shortened: as §1
# ZNF239 = ZNF239 (UniProt Q16600)
# Procedure, shortened: as §1
# ZNF277 = ZNF277 (UniProt Q9NRM2)
# Procedure, shortened: as §1
# ZNF511 isoform 1 = ZNF511 isoform 1 (UniProt Q8NB15)
# Procedure, shortened: as §1
# ZNF579 = ZNF579 (UniProt Q8NAF0)
# Procedure, shortened: as §1
# ZNF609 = ZNF609 (UniProt O15014)
# Procedure, shortened: as §1
# ZNF622 = ZNF622 (UniProt Q969S3)
# Procedure, shortened: as §1
# ZRANB2 = ZRANB2 (UniProt O95218)
# Procedure, shortened: as §1
# ZNF580 = ZNF580 (UniProt Q9UK33)
# Procedure, shortened: as §1
# ZNF512 = ZNF512 (UniProt Q96ME7)
# Procedure, shortened: as §1
# ZNF143, sequence (P52747 whole entry, looked up): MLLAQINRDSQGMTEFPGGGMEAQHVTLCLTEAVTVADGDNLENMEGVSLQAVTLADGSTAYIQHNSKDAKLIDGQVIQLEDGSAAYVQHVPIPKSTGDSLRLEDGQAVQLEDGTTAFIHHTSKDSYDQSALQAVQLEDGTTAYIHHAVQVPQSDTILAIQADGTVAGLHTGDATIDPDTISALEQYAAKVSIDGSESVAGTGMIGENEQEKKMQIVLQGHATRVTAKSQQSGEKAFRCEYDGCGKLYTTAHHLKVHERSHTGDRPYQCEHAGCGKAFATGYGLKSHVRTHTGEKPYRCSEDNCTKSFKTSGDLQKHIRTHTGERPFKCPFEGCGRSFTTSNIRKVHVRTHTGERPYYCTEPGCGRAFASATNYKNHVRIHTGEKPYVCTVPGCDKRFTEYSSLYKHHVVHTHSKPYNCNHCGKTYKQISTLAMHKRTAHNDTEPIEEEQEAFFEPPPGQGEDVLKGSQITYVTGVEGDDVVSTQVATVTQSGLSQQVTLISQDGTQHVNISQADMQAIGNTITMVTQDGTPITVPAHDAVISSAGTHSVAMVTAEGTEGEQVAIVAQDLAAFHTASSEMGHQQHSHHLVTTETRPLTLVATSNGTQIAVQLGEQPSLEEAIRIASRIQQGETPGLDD
# ZNF622, sequence (Q969S3 whole entry, looked up): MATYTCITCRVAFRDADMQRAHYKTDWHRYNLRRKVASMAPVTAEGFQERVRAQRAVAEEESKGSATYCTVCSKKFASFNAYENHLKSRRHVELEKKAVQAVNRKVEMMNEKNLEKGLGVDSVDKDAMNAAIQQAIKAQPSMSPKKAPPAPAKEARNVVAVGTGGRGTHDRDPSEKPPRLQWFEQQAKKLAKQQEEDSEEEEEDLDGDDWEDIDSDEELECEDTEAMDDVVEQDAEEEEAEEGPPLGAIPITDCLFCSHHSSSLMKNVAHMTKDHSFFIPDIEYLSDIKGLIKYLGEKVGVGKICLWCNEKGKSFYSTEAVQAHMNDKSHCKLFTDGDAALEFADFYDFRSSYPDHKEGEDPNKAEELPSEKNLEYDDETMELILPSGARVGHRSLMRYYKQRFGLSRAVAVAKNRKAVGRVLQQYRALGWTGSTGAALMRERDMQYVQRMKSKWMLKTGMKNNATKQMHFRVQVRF
# ZNF609, sequence (O15014 whole entry, looked up): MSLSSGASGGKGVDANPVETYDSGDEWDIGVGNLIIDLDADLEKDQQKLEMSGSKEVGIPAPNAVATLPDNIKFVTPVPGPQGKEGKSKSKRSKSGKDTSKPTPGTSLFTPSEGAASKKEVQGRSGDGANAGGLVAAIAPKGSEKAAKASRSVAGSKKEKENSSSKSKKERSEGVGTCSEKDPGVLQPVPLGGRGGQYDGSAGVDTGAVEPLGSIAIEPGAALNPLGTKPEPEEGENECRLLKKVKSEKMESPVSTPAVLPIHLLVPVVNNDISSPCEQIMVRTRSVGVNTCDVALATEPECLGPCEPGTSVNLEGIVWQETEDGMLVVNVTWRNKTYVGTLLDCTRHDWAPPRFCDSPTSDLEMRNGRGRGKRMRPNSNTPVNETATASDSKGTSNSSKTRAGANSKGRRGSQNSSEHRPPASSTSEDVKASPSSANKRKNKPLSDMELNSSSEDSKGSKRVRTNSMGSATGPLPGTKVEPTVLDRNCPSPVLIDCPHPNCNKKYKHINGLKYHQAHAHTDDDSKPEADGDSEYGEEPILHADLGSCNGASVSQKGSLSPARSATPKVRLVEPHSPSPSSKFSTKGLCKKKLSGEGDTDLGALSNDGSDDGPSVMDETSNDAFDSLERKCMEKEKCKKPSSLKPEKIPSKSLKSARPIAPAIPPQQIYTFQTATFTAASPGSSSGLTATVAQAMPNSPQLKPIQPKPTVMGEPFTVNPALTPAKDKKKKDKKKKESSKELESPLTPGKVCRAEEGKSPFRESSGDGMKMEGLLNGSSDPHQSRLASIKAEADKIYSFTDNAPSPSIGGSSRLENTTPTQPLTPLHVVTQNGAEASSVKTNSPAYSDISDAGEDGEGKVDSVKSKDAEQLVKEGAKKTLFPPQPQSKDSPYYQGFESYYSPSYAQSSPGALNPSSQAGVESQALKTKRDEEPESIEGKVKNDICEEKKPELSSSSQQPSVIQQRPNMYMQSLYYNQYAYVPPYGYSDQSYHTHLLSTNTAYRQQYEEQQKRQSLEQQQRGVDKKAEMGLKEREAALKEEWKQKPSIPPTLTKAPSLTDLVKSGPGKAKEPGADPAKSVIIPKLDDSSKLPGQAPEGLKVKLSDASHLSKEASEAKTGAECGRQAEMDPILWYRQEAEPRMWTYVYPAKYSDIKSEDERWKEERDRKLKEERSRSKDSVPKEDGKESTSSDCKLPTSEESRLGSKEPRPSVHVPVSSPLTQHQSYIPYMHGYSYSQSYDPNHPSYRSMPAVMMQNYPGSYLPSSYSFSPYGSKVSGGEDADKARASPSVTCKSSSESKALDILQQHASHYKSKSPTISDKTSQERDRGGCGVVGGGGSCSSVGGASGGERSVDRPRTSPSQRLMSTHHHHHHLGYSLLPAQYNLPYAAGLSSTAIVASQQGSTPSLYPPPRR
# ZFAND5, sequence (O76080 whole entry, looked up): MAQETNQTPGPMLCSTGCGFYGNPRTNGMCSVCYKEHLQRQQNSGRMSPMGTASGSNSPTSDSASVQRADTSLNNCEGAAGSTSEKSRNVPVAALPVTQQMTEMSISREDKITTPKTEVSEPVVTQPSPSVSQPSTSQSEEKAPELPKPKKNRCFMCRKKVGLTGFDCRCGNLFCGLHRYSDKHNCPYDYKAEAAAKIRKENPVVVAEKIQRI
# ZMAT2, sequence (Q96NC0 whole entry, looked up): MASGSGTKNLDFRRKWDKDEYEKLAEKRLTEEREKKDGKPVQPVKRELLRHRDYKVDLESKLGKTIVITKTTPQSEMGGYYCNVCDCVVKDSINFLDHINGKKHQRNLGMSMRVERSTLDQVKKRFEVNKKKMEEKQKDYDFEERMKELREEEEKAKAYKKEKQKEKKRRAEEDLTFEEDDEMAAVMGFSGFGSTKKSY
# ZFPL1, sequence (O95159 whole entry, looked up): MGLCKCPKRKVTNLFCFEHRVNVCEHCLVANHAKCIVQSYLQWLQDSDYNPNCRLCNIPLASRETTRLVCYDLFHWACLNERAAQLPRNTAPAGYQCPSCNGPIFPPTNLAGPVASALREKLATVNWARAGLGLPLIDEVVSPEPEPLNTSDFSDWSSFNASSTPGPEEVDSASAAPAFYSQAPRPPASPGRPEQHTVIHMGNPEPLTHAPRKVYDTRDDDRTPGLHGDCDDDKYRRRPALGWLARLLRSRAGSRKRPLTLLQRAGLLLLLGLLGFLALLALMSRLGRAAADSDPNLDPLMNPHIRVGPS
# ZFP91, sequence (Q96JP5 whole entry, looked up): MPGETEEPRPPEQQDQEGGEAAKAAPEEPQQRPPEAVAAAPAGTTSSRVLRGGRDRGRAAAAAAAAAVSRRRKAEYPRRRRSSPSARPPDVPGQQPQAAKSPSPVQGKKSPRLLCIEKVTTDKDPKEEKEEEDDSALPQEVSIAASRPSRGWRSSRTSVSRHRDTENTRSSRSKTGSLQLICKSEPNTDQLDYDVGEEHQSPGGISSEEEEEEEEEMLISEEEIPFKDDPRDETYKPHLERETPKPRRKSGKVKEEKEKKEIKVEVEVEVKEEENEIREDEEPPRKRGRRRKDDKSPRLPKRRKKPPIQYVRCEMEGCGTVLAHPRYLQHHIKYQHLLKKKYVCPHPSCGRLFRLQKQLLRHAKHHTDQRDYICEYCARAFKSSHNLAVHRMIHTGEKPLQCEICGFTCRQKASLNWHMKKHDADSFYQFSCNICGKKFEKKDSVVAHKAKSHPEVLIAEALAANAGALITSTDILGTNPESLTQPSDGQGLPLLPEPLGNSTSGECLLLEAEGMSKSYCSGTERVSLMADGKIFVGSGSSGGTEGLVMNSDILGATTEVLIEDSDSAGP
# ZFAND6, sequence (Q6FIF0 whole entry, looked up): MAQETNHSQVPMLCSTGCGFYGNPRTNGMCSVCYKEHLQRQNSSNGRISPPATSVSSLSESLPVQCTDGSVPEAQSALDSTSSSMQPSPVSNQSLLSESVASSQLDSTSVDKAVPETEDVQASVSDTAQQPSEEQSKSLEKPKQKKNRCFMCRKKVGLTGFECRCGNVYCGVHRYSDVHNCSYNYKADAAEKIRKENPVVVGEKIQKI
# ZNF580, sequence (Q9UK33 whole entry, looked up): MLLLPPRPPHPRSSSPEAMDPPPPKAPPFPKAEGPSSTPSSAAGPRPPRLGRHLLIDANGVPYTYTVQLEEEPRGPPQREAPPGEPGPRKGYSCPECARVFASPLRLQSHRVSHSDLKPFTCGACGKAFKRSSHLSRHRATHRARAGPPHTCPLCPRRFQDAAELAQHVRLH
# ZNF511 isoform 1, sequence (Q8NB15 whole entry, looked up, canonical isoform): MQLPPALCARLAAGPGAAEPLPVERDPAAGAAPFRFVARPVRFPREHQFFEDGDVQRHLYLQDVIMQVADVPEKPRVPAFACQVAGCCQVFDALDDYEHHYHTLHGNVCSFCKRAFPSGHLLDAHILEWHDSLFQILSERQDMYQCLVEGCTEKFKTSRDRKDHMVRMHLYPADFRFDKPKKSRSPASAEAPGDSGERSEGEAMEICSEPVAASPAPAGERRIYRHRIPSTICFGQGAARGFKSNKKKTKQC
# ZNF277, sequence (Q9NRM2 whole entry, looked up): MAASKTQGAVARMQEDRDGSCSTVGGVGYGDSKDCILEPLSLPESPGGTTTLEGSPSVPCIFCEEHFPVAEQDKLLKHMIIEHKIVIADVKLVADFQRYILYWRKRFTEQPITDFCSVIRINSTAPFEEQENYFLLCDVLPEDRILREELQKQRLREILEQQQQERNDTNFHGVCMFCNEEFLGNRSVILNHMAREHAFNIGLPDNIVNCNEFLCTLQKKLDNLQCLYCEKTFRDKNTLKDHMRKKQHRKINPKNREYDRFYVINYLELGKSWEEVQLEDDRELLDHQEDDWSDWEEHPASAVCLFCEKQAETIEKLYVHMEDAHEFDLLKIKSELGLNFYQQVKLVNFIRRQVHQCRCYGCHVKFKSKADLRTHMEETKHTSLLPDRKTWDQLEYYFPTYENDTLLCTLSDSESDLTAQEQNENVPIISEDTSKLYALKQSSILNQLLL
SMILES,log2 fold change (ZEB2),log2 fold change (ZER1),log2 fold change (ZFAND5),log2 fold change (ZFAND6),log2 fold change (ZFP91),log2 fold change (ZFPL1),log2 fold change (ZMAT2),log2 fold change (ZMYM1),log2 fold change (ZMYM3),log2 fold change (ZNF143),log2 fold change (ZNF217),log2 fold change (ZNF239),log2 fold change (ZNF277),log2 fold change (ZNF511 isoform 1),log2 fold change (ZNF579),log2 fold change (ZNF609),log2 fold change (ZNF622),log2 fold change (ZRANB2),log2 fold change (ZNF580),log2 fold change (ZNF512)
CCN(CCCOc1ccc2c(Nc3cc(CC(=O)Nc4cccc(F)c4)[nH]n3)ncnc2c1)CCOP(=O)(O)O [barasertib],0.117,0.034,-0.013,0.04,-0.105,-0.032,-0.047,0.022,-0.076,0.01,0.03,-0.034,0.026,-0.041,0.037,0.039,-0.001,-0.01,–,–
CC(C)C[C@@H](C=O)NC(=O)[C@H](CC(C)C)NC(=O)[C@H](CC(C)C)NC(=O)OCc1ccccc1,0.131,0.039,0.007,0.119,0,0.038,0.049,0.006,0.09,-0.119,0.024,0.045,0.137,0.195,-0.271,0.031,-0.036,-0.027,–,–
Cc1ccc(-n2nc(C(C)(C)C)cc2NC(=O)Nc2ccc(OCCN3CCOCC3)c3ccccc23)cc1 [doramapimod],0.032,-0.163,0.106,0.017,0.109,-0.098,-0.024,0.003,-0.009,0.01,-0.027,0.069,0.123,–,0.11,0.036,0.009,-0.014,0.165,–
O=C(Nc1cccc(Nc2ncc(Br)c(NCCc3cnc[nH]3)n2)c1)N1CCCC1,-0.106,-0.015,0.01,-0.058,0.004,-0.047,0.017,-0.136,-0.042,-0.058,0.01,0.001,0.034,0.072,-0.377 (active),-0.035,0.022,-0.007,0.062,–
CN1CCN(CCOc2cc(OC3CCOCC3)c3c(Nc4c(Cl)ccc5c4OCO5)ncnc3c2)CC1 [saracatinib],0.008,0.013,0.08,-0.035,0.036,0.016,0.026,-0.024,0.098,0.094,-0.083,0.052,-0.276,–,-0.025,0.047,-0.005,0.044,0.108,–
Cc1ccc(C(=O)N(CCCN)[C@@H](c2nc3cc(Cl)ccc3c(=O)n2Cc2ccccc2)C(C)C)cc1 [ispinesib],0.05,0.153,-0.07,-0.082,-0.227,0.236,0.042,-0.122,-0.013,-0.038,-0.064,-0.074,-0.27,0.296,0.029,0.014,0.062,0.005,–,–
CCCS(=O)(=O)Nc1ccc(F)c(C(=O)c2c[nH]c3ncc(-c4ccc(Cl)cc4)cc23)c1F [vemurafenib],0.256,-0.033,-0.106,-0.024,-0.071,0.021,-0.021,-0.095,-0.109,0.029,0.044,0.004,0.063,-0.087,-0.157,0.025,0.012,-0.014,0.042,–
Cc1cccc(-c2[nH]c(C(C)(C)C)nc2-c2ccc3nccnc3c2)n1,0.031,-0.248,0.007,-0.088,-0.069,0.032,0.088,0.042,-0.038,0.021,0.01,0.013,-0.107,–,-0.073,0.014,0.008,-0.05,-0.183,–
Cn1cc(-c2ccc3nnc(C(F)(F)c4ccc5ncccc5c4)n3n2)cn1,-0.135,-0.024,-0.036,-0.009,-0.073,-0.03,-0.051,0.05,-0.246 (active),0.041,-0.01,-0.102,-0.064,-0.132,0.002,-0.286,0.024,0.036,–,–
Cn1c2cc(S(C)=O)sc2c2cnn(Cc3cccc(N)c3)c(=O)c21 (centres undefined),0.098,0.019,0.022,-0.003,0.099,-0.031,-0.034,-0.014,-0.023,-0.003,0.237,0.34,0.084,–,0.008,0.021,-0.061,-0.006,0.259,–
CNC(=O)c1ccccc1Nc1nc(Nc2ccc(N3CCOCC3)cc2OC)ncc1Cl,-0.07,-0.164,-0.141,-0.015,-0.016,0.061,-0.018,-0.082,0,-0.084,-0.029,-0.055,0.009,–,-0.019,-0.057,0.045,0.002,–,0.151
CCN(CC)Cc1ccc2cc(COC(=O)Nc3ccc(C(=O)NO)cc3)ccc2c1 [givinostat],0.193,0.117,-0.016,0.017,0.009,-0.09,-0.008,0.12,0.002,-0.022,0.037,-0.226,0.199,–,0.042,0.063,-0.004,-0.029,–,0.112
Oc1cc(-c2nc(-c3ccccc3)[nH]c2-c2ccncc2)ccc1Cl,-0.053,0.012,-0.024,-0.006,-0.06,-0.119,-0.042,-0.101,-0.033,0.093,-0.014,0.044,-0.004,0.018,-0.025,0.01,0.016,-0.073,–,–
C[C@@H](Oc1cc(-c2cnn(C3CCNCC3)c2)cnc1N)c1c(Cl)ccc(F)c1Cl [crizotinib],-0.141,0.084,-0.085,-0.041,0,0.107,0.098,-0.017,0.04,-0.06,-0.121,-0.124,-0.181,–,0.112,-0.113,-0.029,0.014,0.164,–
Cc1ccc(NC(=O)c2cccc(N(C)C)c2)cc1NC(=O)c1ccc(O)cc1,0.071,-0.059,0.034,0.026,0.036,0.094,0,0.051,0.056,0.023,0.006,0.143,-0.097,0.012,-0.183,0.162,-0.036,-0.012,–,–
CS(=O)(=O)N1CCN(Cc2cc3nc(-c4cccc5[nH]ncc45)nc(N4CCOCC4)c3s2)CC1 [pictilisib],–,0.085,0.007,0.063,-0.07,0.173,0.01,-0.018,-0.022,-0.06,-0.038,-0.249,-0.249,–,0.02,0.107,0.144,0.01,-0.037,–
